Results filed as inconclusive are left out. Unmarked numbers belong to inactive results. Activity calls are given as the source filed them. Calls follow the shape of the full dose curve.
Experiment: cAMP Responsive Elements (CRE) small molecule agonists, cell-based qHTS assay (AID 1963590)
Conditions: CRE-bla HEK293T, beta-lactamase FRET ratio, 3 h; series mostly up to 92.4 µM; activation: at the top concentration
Excerpt: U.S. Tox21 Program National Center for Advancing Translational Sciences [NCATS] Division of Preclinical Innovation [DPI] U.S. Environmental Protection Agency [EPA] National Institutes of Environmental Health Sciences [NIEHS] National Toxicology Program [NTP] U.S. Food and Drug Administration [FDA] Tox21 Assay Overview: CREB (cyclic-AMP Responsive Element Binding Protein) is a cellular transcription factor. It binds to certain DNA sequences called cAMP Responsive Elements (CRE) and regulates the transcription of the genes. […] This cell line can be used to find agonists/antagonists of the cyclic AMP signaling pathway. The activation of the report gene under culture conditions can be detected by fluorescence intensity. This cell line has been used to screen the Tox21 10K compound library to identify agonists that induce oxidative stress.
Tox21 Assay Protocol Summary: CRE-bla Hek 293T cells were suspended in assay medium (DMEM containing 10% dialyzed FBS, 0.1 mM NEAA, 1 mM sodium pyruvate and 25 mM HEPES) and dispensed at 2,000 cells/5 uL /well into 1536-well black wall/clear bottom plates using a Multidrop Combi (ThermoFisher Scientific, Waltham, MA) dispenser. After the assay plates were incubated at 37 C/5% CO2 for 18 hrs, 23 nL of compounds dissolved in DMSO, positive controls or DMSO only was transferred to the assay plate by a pintool workstation (Kalypsys, San Diego, CA). After the plates were incubated at 37 C/5% CO2 for 3 hrs, 1 uL of LiveBLAzer B/G FRET substrate (Invitrogen, Carlsbad, CA) was added to each well using Bioraptr Flying Reagent Dispenser (FRD, Aurora Discovery, San Diego, CA). The plates were incubated at room temperature for 2 h.
% is scaled to controls: 0 for no effect and ±100 for the full control effect.

Row | SMILES | activation | Potency
1 | N#CCCC(Br)(C#N)CBr (stereo not given) | -4.96% | 
2 | CC(C)CCCCCCCOC(=O)c1ccccc1C(=O)OCCCCCCCC(C)C | -0.102% | 
3 | O=C(N[C@@H]1N=C(c2ccccc2F)c2cccc3c2N(CC3)C1=O)c1cc2ccccc2[nH]1 | 2.03% [at 42.5 µM] | 
4 | CC(C)(C)c1ccc(CCOc2ncnc3ccccc23)cc1 | -0.377% | 
5 | CCC(C)c1cc(C(C)(C)C)cc(-n2nc3ccccc3n2)c1O (stereo not given) | -2.62% [at 42.5 µM] | 
6 | CN1[C@@H]2CC[C@H]1CC(O)C2 (stereo not given in full) | -1.14% | 
7 | CC[N+]1(CCOC(=O)C(O)(c2ccccc2)c2ccccc2)CCCCC1 | 0.542% [at 42.5 µM] | 
8 | CCN[C@H](C)Cc1cccc(C(F)(F)F)c1 | 0.212% | 
9 | C#CC(O)(C=CCl)CC (stereo not given) | 0.0976% [at 42.5 µM] | 
10 | S=C(SSC(=S)N1CCCCC1)N1CCCCC1 | 4.81% [at 42.5 µM] | 
11 | Cc1nc(N(C)C)nc(OC(=O)N(C)C)c1C | 0.587% | 
12 | CC1(c2ccc(Oc3ccccc3)cc2)OC(=O)N(Nc2ccccc2)C1=O (stereo not given) | 0.352% | 
13 | CC(=O)OC(c1ccccc1)C(Cl)(Cl)Cl (stereo not given) | 2.73% | 
14 | COc1cc(CC#N)cc(OC)c1OC | 0.399% [at 42.5 µM] | 
15 | CN1[C@@H]2CC[C@H]1CC(OC(=O)c1cc(Cl)cc(Cl)c1)C2 (stereo not given in full) | 5.4% [at 42.5 µM] | 
16 | O=C(Cl)c1ccc(Cl)cc1 | -0.672% | 
17 | CC(CCc1ccccc1)NC(C)C(O)c1ccc(O)cc1 (stereo not given) | 14% [at 42.5 µM] | 
18 | CC(Cl)C(C)Cl (stereo not given) | -0.984% | 
19 | C=COC(C)=O | 0.753% | 
20 | COCC(C)N(C(=O)CCl)c1c(C)csc1C (stereo not given) | -2.37% | 

Row | SMILES | activation | Potency
21 | COc1ccc(C=O)cc1O | -1.32% | 
22 | COc1cc(OC)nc(NC(=O)NS(=O)(=O)c2ncccc2OCC(F)(F)F)n1 | -1.52% | 
23 | O=C(Nc1ccc2[nH]ccc2c1)c1cc2cc(F)ccc2n1Cc1cccc(F)c1 | -5.69% | 
24 | O=S(=O)(c1ccc(Cl)cc1)c1ccc(Cl)cc1 | 10.5% | 
25 | Cc1ccc2cc3c(ccc4ccccc43)c3c2c1CC3 | 0.275% [at 42.5 µM] | 
26 | Brc1cccc(-c2ccccc2)c1 | 0.97% | 
27 | CCCSP(=S)(OCC)Oc1ccc(Cl)cc1Cl (stereo not given) | 3.11% | 
28 | Clc1cc2c(cc1Cl)Oc1cc(Cl)c(Cl)cc1O2 | 0.0128% [at 0.349 µM] | 
29 | NC(=O)CI | 0.136% | 
30 | CNC(=O)O/N=C(/CSC)C(C)(C)C | 0.0132% | 
31 | ClCCCCBr | -0.541% | 
32 | CCCCCCCc1ccc(O)cc1 | 2.31% | 
33 | CCCCCOC(=O)c1ccccc1C(=O)OCCCCC |  | inactive
34 | CC(C)(OO)c1ccccc1 | 0.45% | 
35 | CCN[C@@H](C)Cc1cccc(C(F)(F)F)c1 | 0.49% [at 42.5 µM] | 
36 | CCc1ccccc1N | 0.444% | 
37 | O=C(CBr)c1ccccc1 | 9.3% | 
38 | Nc1nc(N)nc(N)n1 | 0.201% | 
39 | CCN(CC)CCOC(=O)C(C)(c1ccccc1)c1ccccc1 | 0.469% [at 42.5 µM] | 
40 | ClC(Cl)=C(Cl)Cl | 0.508% | 
